Experimental data published in PubChem BioAssay (NCATS).
Inconclusive results are not listed. A call without a number means that no potency is given here. Active and inactive are the calls of the source. Calls follow the shape of the dose curve; as a rule, active = well fitted inhibition curve with a large enough effect; inconclusive = small, poorly fitted or top-dose-only effect; inactive = no such curve, though single readings can be large or run the other way.

molecular target: Endonuclease 4 (Escherichia coli (strain K12)) (UniProt P0A6C1); assay: Counterscreen for APE1 Inhibitors: qHTS Validation Assay for Inhibitors of Endonuclease IV (AID 1708); details: E. coli endonuclease IV, DNA cleavage fluorescence; series mostly up to 57.1 µM
Text: Assay Provider: David M. Wilson, III, National Institute on Aging, NIH
Screening Center PI: Austin, C.P.
Screening Center: NIH Chemical Genomics Center [NCGC]
Escherichia coli endonuclease IV (Endo IV) is the key member of the AP endonuclease superfamily that catalyzes the cleavage of damaged DNA backbone immediately 5' of an AP site. E. coli EndoIV has the same functional activities as human APE1 but has no sequence or structural homology to the human protein. Herein, we utilize E. coli EndoIV to counter screen compound libraries as part of a high-throughput campaign for APE1 inhibitor identification. A concentration-response screen of the LOPAC1280 collection was performed under experimental conditions identical to those used in the APE1 screen.
Inhibition of APE1 activity was screened by utilizing double-stranded short substrate containing tetrahydrofuran (THF) abasic site labeled with rhodamine-type fluorophore (TAMRA) at the 5'-end and with non-fluorescent Black Hole Quencher-2 (BHQ-2) at the opposing 3'-end. An increase in the fluorescence intensity due to incision of the abasic site by APE1 was used to measure the enzyme activity.
Buffer: 50 mM Tris-HCl (pH 7.5) containing 50mM NaCl, 2 mM MgCl2, 1 mM DTT and 0.01% Tween-20.
Buffer in columns 3 and 4 as negative control (no enzyme).
Substrate: 50 nM final concentration of TAMRA/BHQ-2 substrate dispensed throughout the plate.
Enzyme: 2 nM E. coli EndoIV final concentration in columns 1, 2, 5-48. Column 1 is neutral (100% activity).
Control: Pintool transfer of control inhibitor NSC-13755 to column 2 of all assay plates. Two-fold, 16 pt dilution in duplicate to produce final concentrations in the 5.75 uM - 0.175 nM range.
Three uL of enzyme were dispensed to 1536-well Greiner black solid bottom plates. Compounds (23 nL) were transferred via Kalypsys pintool. The plates were incubated for 15 min at room temperature, and then 1 uL of substrate solution was added to start the reaction. The plates were immediately transferred into ViewLux High-throughput CCD imager (Perkin-Elmer) in order to measure the reaction progress in kinetic mode (three reads every 60 seconds) using 525 nm excitation and 598 nm emission fluorescence protocol. The fluorescence intensity difference between the third and the first time points was used to compute reaction progress.
Potency is read from the fitted curve at half-maximal effect.

SMILES	Potency
NC1(C(=O)O)CCc2cc(C(=O)O)ccc21 (stereo not given)	inactive
CC(N)=NCCCC[C@@H](N)C(=O)O	inactive
CCCn1c(=O)c2[nH]c(-c3ccc(S(=O)(=O)O)cc3)nc2n(CCC)c1=O	inactive
C[N+](C)(C)CC=O	inactive
CCCOC(=O)c1c(-c2ccccc2)nc(CC)c(C(=O)SCC)c1CCC	inactive
NC/C=C\C(=O)O	inactive
N=C(N)SCCN	inactive
N[C@H](C(=O)O)[C@H]1C[C@@H]1C(=O)O	inactive
CCCCCCN(CCCCCC)C(=O)Cc1c(-c2ccc(F)cc2)[nH]c2ccccc12	inactive
CC(N)(Cc1ccc(O)c(O)c1)C(=O)O (stereo not given)	inactive
O=c1[nH]c2cc(Cl)ccc2c(O)c1-c1ccc(Oc2ccccc2)cc1	inactive
CCN1C(=O)C=CC1=O	inactive
O=c1onc2n1-c1cc(Br)ccc1OC2	inactive
Cc1cccc(C2CN(C)CCc3c2cc(O)c(O)c3Cl)c1 (stereo not given)	inactive
c1ccc2nc(C3=NCCN3)ccc2c1	inactive
N[C@@H](Cc1ccc(O)c(I)c1)C(=O)O	inactive
CCCn1c(=O)c2[nH]c(C3CCCC3)nc2n(CCC)c1=O	inactive
O=C1OC(=O)C2C3CCC(O3)C12 (stereo not given)	inactive
S=C(S)N1CCCC1	inactive
CC(=O)O[C@H]1CC2(C)[C@@H](C[C@@H](O)[C@H]3[C@@]4(C)CC[C@@H](O)[C@@H](C)[C@@H]4CC[C@@]32C)C1=C(CCC=C(C)C)C(=O)O (stereo not given in full)	inactive

SMILES	Potency
COc1ccc(NC(=O)c2ccc(-c3ccc(-c4noc(C)n4)cc3C)cc2)cc1N1CCN(C)CC1	inactive
O=C(O)Cc1ccc(O)c(O)c1	inactive
NC1C=CC=C(C(=O)O)C1 (stereo not given)	inactive
CCOC(=O)C12CC1/C(=N/O)c1ccccc1O2 (stereo not given)	inactive
NS(=O)(=O)c1cccc2c1c([N+](=O)[O-])cc1nc(O)c(O)nc12	inactive
Cc1nc(N=Nc2cc(S(=O)(=O)O)c3cc([N+](=O)[O-])cc(S(=O)(=O)O)c3c2)c(COP(=O)(O)O)c(C=O)c1O	15.8 µM (active)
Cc1nc2c(OCc3ccccc3)cccn2c1CC#N	inactive
CCCCOc1cc(CC2CNC(=O)N2)ccc1OC (stereo not given)	inactive
COc1ccc2c(c1)c(CC(=O)O)c(C)n2Cc1ccc(Cl)cc1	inactive
N=C(N)c1ccc(OCCCCCOc2ccc(C(=N)N)cc2)cc1 (tested in a mixture with another compound)	inactive
O=C(O)c1cc(=O)cc(C(=O)O)[nH]1	inactive
O=C(O)c1ccccc1Nc1cccc(OCc2ccc3ccccc3n2)c1	inactive
O=c1cc(O)cc(/C=C/c2ccc(O)c(O)c2)o1	inactive
Nc1ccc(-c2nc3ccc(-c4nc5ccc(N)cc5[nH]4)cc3[nH]2)cc1	22.4 µM (active)
COc1cc(C(O)CO)ccc1O (stereo not given)	inactive
NCC(O)(CS(=O)(=O)O)c1ccc(Cl)cc1 (stereo not given)	inactive
CC(C)Cn1c(=O)n(C)c(=O)c2[nH]cnc21	inactive
CN[C@H](CC(=O)O)C(=O)O	inactive
Nc1ncnc2c1ncn2C1CCCC1	inactive
COc1cc(CNC(=O)CCCCCCC(C)C)ccc1O	inactive
